Laboratory results taken from the supplement of paper PMC11219838.
Values without a mark were called inactive.

System: Caenorhabditis elegans L1 (N2)
Test: survival and reproduction score of C. elegans L1 (0: 0-10 living worms, 1: 11-20, 2: 21-50, 3: >50, 4: overgrown) (score 0-4); higher = more worms, less nematicidal, active = 1 or less; extreme values may be limits of the assay
Conditions: 60 µM; 6 days; temperature: 20 °C
In short: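 Compound was pinned to a final 60 µM (0.6% v/v DMSO) into 96-well wells, each holding about 20 synchronized C. elegans N2 L1s and E. coli HB101 in liquid NGM. After 6 days of shaking at 200 rpm and 20 °C in sealed plates, the worms in each well were examined. The ordinal readout of survival and reproduction, based on living worms per well, was assessed under a dissection microscope. On this scale 0 meant 0–10 worms and 4 meant overgrown, starved wells, and two biological replicates were averaged.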

SMILES	survival and reproduction score
Cc1cc(OCc2nc(-c3ccncc3)no2)ccc1Cl	4
CCOc1nc(-c2ccc(C)cc2)ccc1-c1noc(-c2ccco2)n1	4
Cc1ccc(-c2noc(COc3ccc(C)cc3C)n2)cc1	4
O=C(Nc1cccc(-c2noc(COc3ccccc3)n2)c1)c1cccs1	4
COc1ccc(-c2nnc(SCC(=O)Nc3ccccc3C(C)C)o2)cc1	4
Cc1ccc(OCc2nc(-c3ccc(Br)o3)no2)cc1C	4
O=C(CSc1nnc(-c2ccccc2)o1)N1CCc2ccccc21	4
Cc1cc(OCc2nc(-c3ccccn3)no2)ccc1Br	4
Cc1cccc(-c2noc(COc3ccc(Cl)cc3C)n2)c1	4
COc1ccc(NC(=O)c2ccccc2-c2nc(-c3ccccc3C)no2)cc1	4
COc1ccc(-c2noc(-c3ccccc3Cl)n2)cc1	4
O=C(CSc1nnc(-c2ccncc2)o1)Nc1ccc(Cl)cc1Cl	4
Cc1cc(NC(=O)CSc2nnc(-c3ccccc3Cl)o2)no1	4
Cc1ccc(-c2nnc(SCc3ccccc3C#N)o2)cc1	4
COc1ccc(-c2nnc(SCC(=O)N(C)c3ccccc3)o2)cc1	4
Clc1ccccc1-c1noc(COc2ccc(Br)cc2)n1	4
Cc1ccccc1CSc1nnc(-c2ccccc2)o1	4
Clc1ccc(-c2noc(-c3ccncc3)n2)cc1	3.5
Cc1ccc(-c2nc(-c3ccc4c(c3)OCO4)no2)cc1	4
